The values below come from PubChem BioAssay (NCI).

Compounds without any hit were thinned out: in the full panel of roughly 83,000, 20% have a hit.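 Single-concentration screen, 48 h exposure, 96-well plates. Endpoint: percent growth. Below 10 = active.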 Values without a mark were called inactive. Active and inactive are the calls of the source.

What all share (test): NCI-60 one-dose screen, 48 h (100 = growth as untreated, 0 = no growth, -100 = all killed)
The subject of one experiment is SR leukemia. The note with it: 10 µM unless noted.
A further experiment has as its system OVCAR-8 ovarian. The note with it: 10 µM unless noted.
In the next experiment the test system is OVCAR-5 ovarian. Conditions: 10 µM unless noted.
The next experiment deals with OVCAR-4 ovarian. Conditions: 10 µM unless noted.
The subject of another experiment is SK-OV-3 ovarian. The note with it: 10 µM unless noted.
For another experiment, the system named is IGROV1 ovarian. The note with it: 10 µM unless noted.
Another experiment deals with OVCAR-3 ovarian. The note with it: 10 µM unless noted.
The test system of another experiment is NCI/ADR-RES ovarian. The note with it: 10 µM unless noted.
In another experiment the test system is T-47D breast. Conditions: 10 µM unless noted.
The next experiment has as its system BT-549 breast. The note with it: 10 µM unless noted.
The test system of a further experiment is MDA-MB-435 melanoma. The note with it: 10 µM unless noted.
A further experiment deals with SW-620 colon. The note with it: 10 µM unless noted.
The test system of a further experiment is MCF7 breast. The note with it: 10 µM unless noted.
A further experiment relates to HCT-116 colon. The note with it: 10 µM unless noted.
The test system of another experiment is HCC-2998 colon. The note with it: 10 µM unless noted.
A further experiment deals with KM12 colon. Conditions: 10 µM unless noted.
The next experiment has as its system RPMI-8226 leukemia. Conditions: 10 µM unless noted.
Another experiment relates to HS 578T breast. The note with it: 10 µM.

In the case of `C=C1NC(=O)C(C(C)CC)NC(=O)C2CSCC(NC(=O)CCC(=O)O)C(=O)NC(Cc3ccccc3)C(=O)NC(C)C(=O)NC(CC(C)CC)C(=O)NC(C(=O)NC(Cc3ccccc3)C(=O)N3CCCC3C(=O)N2)C(C)OC(=O)C(CO)NC(=O)C(C(O)COC)N(C)C(=O)C(C(C)C)NC(=O)C(CC(C)CC)NC1=O` (stereo not drawn), the growth is 12.5% [6 µM] in the experiment on SR leukemia; 12.9% [6 µM] with OVCAR-8 ovarian; 44.9% [6 µM] with OVCAR-5 ovarian; 55.6% [6 µM] in the experiment with OVCAR-4 ovarian; 39% [6 µM] in the experiment with SK-OV-3 ovarian; 30.9% [6 µM] in the experiment on IGROV1 ovarian. Moreover, the growth in the experiment with OVCAR-3 ovarian was 12.4% [6 µM]; in the experiment on NCI/ADR-RES ovarian, 9.55% [6 µM] (active); with T-47D breast it was 60.2% [6 µM]; with BT-549 breast, 7.87% [6 µM] (active); in the experiment with MDA-MB-435 melanoma, -34.8% [6 µM] (active); in the experiment on SW-620 colon it was 21.2% [6 µM]. Further, the growth in the experiment on MCF7 breast was 16.9% [6 µM]; in the experiment with HCT-116 colon it was 6.69% [6 µM] (active); with HCC-2998 colon, 12.3% [6 µM]; in the experiment with KM12 colon it was 2.09% [6 µM] (active).

As to `COc1cccc(NC(=O)c2c(-c3ccccc3)c(-c3ccccc3)n[nH]c2=O)c1`, the growth with SR leukemia is 88.3%; in the experiment with OVCAR-8 ovarian, 103%; in the experiment with OVCAR-5 ovarian, 97.8%; in the experiment with OVCAR-4 ovarian, 86%; in the experiment on SK-OV-3 ovarian, 99.5%; with IGROV1 ovarian, 105%. Also, the growth with OVCAR-3 ovarian was 107%; in the experiment with T-47D breast it was 87.5%; in the experiment on BT-549 breast, 102%; in the experiment on MDA-MB-435 melanoma, 98%; in the experiment with SW-620 colon it was 98.7%; in the experiment on MCF7 breast, 95.9%. Besides, the growth with HCT-116 colon was 94.9%; in the experiment with HCC-2998 colon, 94.4%; with KM12 colon it was 103%.

Regarding `CCN(C(=O)Nc1cccc2ccccc12)c1ccccc1`, the growth in the experiment with RPMI-8226 leukemia is 103%; in the experiment on OVCAR-8 ovarian, 74.3%; in the experiment with OVCAR-5 ovarian it was 91.6%; with OVCAR-4 ovarian it was 99.9%; in the experiment on SK-OV-3 ovarian, 96.2%; in the experiment on IGROV1 ovarian it was 90.4%. The growth was 108% in the experiment on OVCAR-3 ovarian; 111% in the experiment with HS 578T breast; 102% in the experiment on NCI/ADR-RES ovarian; 88.1% in the experiment on T-47D breast; 108% in the experiment with BT-549 breast; 105% with MDA-MB-435 melanoma. Further, the growth with SW-620 colon is 107%; in the experiment with MCF7 breast it was 97.8%; with HCT-116 colon it was 106%; in the experiment on HCC-2998 colon, 103%; with KM12 colon, 108%.

`COc1ccc(-c2nnc(SCC(=O)Nc3ccc(C(=O)/C=C/c4ccc(Cl)cc4)cc3)n2-c2ccccc2)cc1`: the growth with RPMI-8226 leukemia is 83.8%; with OVCAR-8 ovarian, 100%; in the experiment on OVCAR-5 ovarian, 107%; with OVCAR-4 ovarian, 92.4%; with SK-OV-3 ovarian, 99.5%; with IGROV1 ovarian, 93.5%. In addition, the growth in the experiment with OVCAR-3 ovarian is 97.8%; in the experiment on HS 578T breast it was 96.9%; in the experiment with NCI/ADR-RES ovarian, 102%; in the experiment on T-47D breast, 88%; in the experiment on BT-549 breast, 84.6%; in the experiment on MDA-MB-435 melanoma it was 105%. The growth in the experiment with SW-620 colon was 101%; in the experiment with MCF7 breast, 95.3%; in the experiment on HCT-116 colon it was 76%; in the experiment with HCC-2998 colon, 103%; with KM12 colon, 98.2%.

Consider `Clc1cc(Br)ccc1-c1ccc(CNCC2CCNCC2)o1`, for which the growth was 17.2% in the experiment on SR leukemia; 33.6% with OVCAR-8 ovarian; 84.8% with OVCAR-5 ovarian; 67.2% in the experiment with SK-OV-3 ovarian; 53.8% with IGROV1 ovarian; 14% in the experiment on OVCAR-3 ovarian. For the same compound, the growth was 62.4% with HS 578T breast; 54.7% in the experiment on NCI/ADR-RES ovarian; 43.8% in the experiment with T-47D breast; 77.9% in the experiment with BT-549 breast; 52.9% with MDA-MB-435 melanoma; 24.5% with SW-620 colon. Further, the growth in the experiment on MCF7 breast is 39.7%; in the experiment on HCT-116 colon, 40.9%; in the experiment on HCC-2998 colon, 88.2%; in the experiment with KM12 colon, 53.9%.

On to `O=C(CS)OCC(COC(=O)CS)(COC(=O)CS)COC(=O)CS`, for which the growth in the experiment on SR leukemia is 38.6%; in the experiment on OVCAR-8 ovarian it was 82.2%; in the experiment on OVCAR-5 ovarian, 104%; with OVCAR-4 ovarian, 83.6%; with SK-OV-3 ovarian it was 103%; with IGROV1 ovarian, 94.4%. Moreover, the growth with OVCAR-3 ovarian was 109%; in the experiment with NCI/ADR-RES ovarian, 74.3%; with T-47D breast, 89.1%; with BT-549 breast, 108%; in the experiment on MDA-MB-435 melanoma, 78.8%; with SW-620 colon, 107%. Besides, the growth was 75.9% in the experiment on MCF7 breast, 79.6% with HCT-116 colon, 92.2% in the experiment with HCC-2998 colon and 67.5% in the experiment on KM12 colon.

In the case of `N=C(N)c1ccc(-c2ccc(-c3cc(Cl)cc(Cl)c3)o2)nc1`, the growth is -27.4% (active) with SR leukemia; -49.4% (active) in the experiment with OVCAR-8 ovarian; -62.3% (active) in the experiment on OVCAR-5 ovarian; -86.5% (active) in the experiment on SK-OV-3 ovarian; -41.3% (active) in the experiment on IGROV1 ovarian; -95.2% (active) with OVCAR-3 ovarian. The growth in the experiment on HS 578T breast was 83.4%; with NCI/ADR-RES ovarian, -29.8% (active); with T-47D breast, -66.1% (active); in the experiment with BT-549 breast it was 91.2%; in the experiment on MDA-MB-435 melanoma it was -78.1% (active); in the experiment on SW-620 colon it was -82.7% (active). Further, the results for the growth in the experiment on MCF7 breast, in the experiment with HCT-116 colon and with HCC-2998 colon were -67.1% (active), -74% (active) and -41.9% (active), respectively.

For the compound `CC(=O)c1cc(C(=O)c2ccc3c(c2)Sc2ccccc2N3)c2c(C)cccn12`, the growth in the experiment on RPMI-8226 leukemia is 15.7%; in the experiment with OVCAR-8 ovarian, 18.8%; in the experiment with OVCAR-5 ovarian, 45.4%; with OVCAR-4 ovarian it was 47%; with SK-OV-3 ovarian, 25.1%; with IGROV1 ovarian, 34.1%. Further, the growth in the experiment with OVCAR-3 ovarian is -27.5% (active); with HS 578T breast it was 56.2%; with NCI/ADR-RES ovarian, 9.46% (active); in the experiment with T-47D breast, 58.1%; with BT-549 breast, 18.2%; in the experiment on MDA-MB-435 melanoma it was -26.9% (active). In addition, the growth in the experiment on SW-620 colon is 28.8%; in the experiment with MCF7 breast, 24.5%; in the experiment with HCT-116 colon it was 6.07% (active); with HCC-2998 colon, 22.8%; with KM12 colon, 11.8%.

As to `CC1C2CCC(C2)C1COCCOCCO` (stereo not drawn), the growth is 105% in the experiment on SR leukemia; 102% in the experiment on OVCAR-8 ovarian; 107% in the experiment on OVCAR-5 ovarian; 110% in the experiment with SK-OV-3 ovarian; 113% in the experiment on IGROV1 ovarian; 112% in the experiment on OVCAR-3 ovarian. The growth with HS 578T breast is 110%; with NCI/ADR-RES ovarian, 104%; with BT-549 breast, 104%; in the experiment with MDA-MB-435 melanoma, 110%; in the experiment with SW-620 colon, 101%; in the experiment on HCT-116 colon, 108%. In addition, the growth was 105% in the experiment with HCC-2998 colon and 110% with KM12 colon.
